One molecule from the supplement of paper PMC8728848 can be followed below.

Common to all, as to assay: glycan array binding signal (z-score within array); higher = stronger binding
Holding throughout (conditions): glycan notation: IUPAC condensed, linker removed

The target of assay [1] is Fuc(a1-2)Gal(b1-4)Fuc(a1-3)]GlcNAc(b1-2)Man(a1-3)[Fuc(a1-2)Gal(b1-4)[Fuc(a1-3)]GlcNAc(b1-2)Man(a1-6)]Man(b1-4)GlcNAc(b1-4)GlcNAc. The gist of the method: (§1)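 Glycan array binding is given as a within-array Z-score, which can be read as non-binding when negative. The arrays, 3228 of them, came from the Consortium for Functional Glycomics database and were retained only where the protein sequence was available. Z-scores were averaged across arrays of the same protein sequence at different concentrations or buffers and across linkers.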

The target in assay [2] is Fuc(a1-2)Gal(b1-4)GlcNAc(b1-2)Man(a1-3)[Fuc(a1-2)Gal(b1-4)GlcNAc(b1-2)Man(a1-6)]Man(b1-4)GlcNAc(b1-4)[Fuc(a1-6)]GlcNAc. A digest of the protocol:
as §1

For assay [3], the target named is Fuc(a1-2)Gal(b1-4)[Fuc(a1-3)]GlcNAc(b1-2)[Fuc(a1-2)Gal(b1-4)[Fuc(a1-3)]GlcNAc(b1-4)]Man(a1-3)[Fuc(a1-2)Gal(b1-4)[Fuc(a1-3)]GlcNAc(b1-2)Man(a1-6)]Man(b1-4)GlcNAc(b1-4)GlcNAc. The gist of the method:
as §1

Assay [4] concerns the target Fuc(a1-2)Gal(b1-4)[Fuc(a1-3)]GlcNAc(b1-3)Gal(b1-4)[Fuc(a1-3)]GlcNAc(b1-3)Gal(b1-4)[Fuc(a1-3)]GlcNAc. A digest of the protocol: as §1
Assay [5] concerns the target Fuc(a1-2)Gal(b1-4)[Fuc(a1-3)]GlcNAc(b1-3)GalNAc. A digest of the protocol:
as §1

Assay [6] concerns the target Fuc(a1-2)Gal3S(b1-4)GlcNAc. The gist of the method:
as §1

Assay [7] deals with Fuc(a1-2)[Gal(a1-3)]Gal(b1-3)GalNAc. A digest of the protocol:
as §1

For assay [8], the target named is Fuc(a1-2)[Gal(a1-3)]Gal(b1-3)GlcNAc(b1-2)Man(a1-3)[Fuc(a1-2)[Gal(a1-3)]Gal(b1-3)GlcNAc(b1-2)Man(a1-6)]Man(b1-4)GlcNAc(b1-4)[Fuc(a1-6)]GlcNAc. The gist of the method:
as §1

Assay [9] has as its target Fuc(a1-2)[Gal(a1-3)]Gal(b1-4)GlcNAc. The gist of the method:
as §1

Assay [10] deals with Fuc(a1-2)[Gal(a1-4)]Gal(b1-4)GlcNAc. The gist of the method: as §1
Assay [11] has as its target Fuc(a1-2)[GalNAc(a1-3)]Gal(b1-4)GlcNAc(b1-3)Gal(b1-4)GlcNAc(b1-3)Gal(b1-4)GlcNAc. A digest of the protocol:
as §1

Assay [12] concerns the target Gal(b1-3)GalNAc(b1-4)[Neu5Ac(a2-3)]Gal(b1-4)Glc. A digest of the protocol:
as §1

Assay [13] addresses Gal(b1-3)[Neu5Ac(b2-6)]GalNAc. The gist of the method: as §1
For assay [14], the target named is Gal(b1-4)GlcNAc(b1-2)Man(a1-3)[Gal(b1-4)GlcNAc(b1-2)Man(a1-6)][GlcNAc(b1-4)]Man(b1-4)GlcNAc(b1-4)[Fuc(a1-6)]GlcNAc. A digest of the protocol: as §1
In assay [15] the target is Gal(b1-4)GlcNAc(b1-3)Gal(b1-4)GlcNAc(b1-2)Man(a1-3)[Gal(b1-4)GlcNAc(b1-3)Gal(b1-4)GlcNAc(b1-2)Man(a1-6)]Man(b1-4)GlcNAc(b1-4)GlcNAc. The gist of the method:
as §1

The target of assay [16] is Gal(b1-4)GlcNAc(b1-3)Gal(b1-4)GlcNAc(b1-2)Man(a1-3)[Gal(b1-4)GlcNAc(b1-3)Gal(b1-4)GlcNAc(b1-2)Man(a1-6)]Man(b1-4)GlcNAc(b1-4)[Fuc(a1-6)]GlcNAc. A digest of the protocol:
as §1

Assay [17] has as its target Gal3S(b1-3)GalNAc. A digest of the protocol: as §1
Assay [18] addresses Gal3S(b1-3)[Fuc(a1-4)]GlcNAc. The gist of the method:
as §1

The target in assay [19] is Gal6S(b1-3)GlcNAc6S. The gist of the method:
as §1

Assay [20] addresses Gal6S(b1-4)Glc. A digest of the protocol: as §1
The target of assay [21] is GalNAc3S(b1-4)GlcNAc3S. A digest of the protocol: as §1
Assay [22] deals with Glc(b1-4)Glc. The gist of the method: as §1
The target of assay [23] is GlcNAc(a1-4)Gal(b1-3)GlcNAc. The gist of the method: as §1
The target of assay [24] is GlcNAc(a1-4)Gal(b1-4)GlcNAc(b1-3)Gal(b1-4)Glc. The gist of the method: as §1

The entries come from a sample that favours the strongest signals as a whole.

B1: RsaA-N-term (Caulobacter crescentus), P35828 (protein)
chain: MAYTTAQLVTAYTNANLGKAPDAATTLTLDAYATQTQTGGLSDAAALTNTLKLVNSTTAVAIQTYQFFTGVAPSAAGLDFLVDSTTNTNDLNDAYYSKFAQENRFINFSINLATGAGAGATAFAAAYTGVSYAQTVATAYDKIIGNAVATAAGVDVAAAVAFLSRQANIDYLTAFVRANTPFTAAADIDLAVKAALIGTILNAATVSGIGGYATATAAMINDLSDGALSTDNAAGVNLFTAYPSSGVSGSTLSLTTGTDTLTGTANNDTFVAGEVAGDGSGWSHPQFEKGG
On to B1, for which the “glycan array binding signal (z-score)” value in assay [1] is 5.97; in assay [2], 7.05; in [3], 2.4; in [4], -1.26; in assay [5], -0.298; in [6] it was -0.243. Further, the “glycan array binding signal (z-score)” value was -0.328 in assay [7]; -0.025 in [8]; 1.14 in [9]; -0.479 in assay [10]; 0.016 in assay [11]; -0.359 in assay [12]. Besides, the “glycan array binding signal (z-score)” value was 0.215 in [13]; -0.708 in [14]; 3.15 in [15]; 2.39 in assay [16]; 1.7 in [17]; -0.524 in assay [18]. Further, the “glycan array binding signal (z-score)” value in assay [19] is 3.01; in assay [20] it was -0.512; in [21], 0.081; in [22], -0.512; in assay [23], 0.008; in [24], -0.491.
